# Experiments:
# [1] = target: Death-associated protein kinase 1 (Homo sapiens) (UniProt P53355); conditions: at 10 µM
# [2] = target: T1, Discoidin domain-containing receptor 2 (Homo sapiens) (UniProt Q16832); conditions: at 1 µM
# T1 sequence (whole entry): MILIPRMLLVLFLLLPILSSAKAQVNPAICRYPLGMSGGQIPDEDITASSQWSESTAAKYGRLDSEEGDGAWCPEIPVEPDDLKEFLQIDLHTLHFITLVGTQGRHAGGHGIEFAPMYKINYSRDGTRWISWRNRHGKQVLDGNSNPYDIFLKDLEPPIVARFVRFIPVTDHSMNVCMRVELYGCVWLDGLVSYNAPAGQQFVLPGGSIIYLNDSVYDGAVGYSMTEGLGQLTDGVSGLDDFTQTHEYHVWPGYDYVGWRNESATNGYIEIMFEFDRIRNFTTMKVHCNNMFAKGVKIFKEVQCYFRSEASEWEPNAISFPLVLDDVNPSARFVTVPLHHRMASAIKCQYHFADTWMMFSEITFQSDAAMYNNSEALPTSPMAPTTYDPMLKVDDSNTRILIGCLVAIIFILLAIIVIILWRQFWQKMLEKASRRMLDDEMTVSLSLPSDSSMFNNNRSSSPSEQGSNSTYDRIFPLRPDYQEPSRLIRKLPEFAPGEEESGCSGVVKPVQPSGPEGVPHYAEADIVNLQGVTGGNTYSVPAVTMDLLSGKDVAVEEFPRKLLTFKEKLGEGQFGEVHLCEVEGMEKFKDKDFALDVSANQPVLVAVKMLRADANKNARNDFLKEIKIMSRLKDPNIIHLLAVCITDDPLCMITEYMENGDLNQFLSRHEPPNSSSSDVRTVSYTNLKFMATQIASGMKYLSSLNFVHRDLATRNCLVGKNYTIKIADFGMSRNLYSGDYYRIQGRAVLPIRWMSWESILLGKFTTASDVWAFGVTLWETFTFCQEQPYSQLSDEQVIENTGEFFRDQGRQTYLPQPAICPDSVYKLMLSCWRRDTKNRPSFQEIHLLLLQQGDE
# [3] = target: T2, Myotonin-protein kinase (Homo sapiens) (UniProt Q09013); conditions: at 1 µM
# T2 sequence (whole entry): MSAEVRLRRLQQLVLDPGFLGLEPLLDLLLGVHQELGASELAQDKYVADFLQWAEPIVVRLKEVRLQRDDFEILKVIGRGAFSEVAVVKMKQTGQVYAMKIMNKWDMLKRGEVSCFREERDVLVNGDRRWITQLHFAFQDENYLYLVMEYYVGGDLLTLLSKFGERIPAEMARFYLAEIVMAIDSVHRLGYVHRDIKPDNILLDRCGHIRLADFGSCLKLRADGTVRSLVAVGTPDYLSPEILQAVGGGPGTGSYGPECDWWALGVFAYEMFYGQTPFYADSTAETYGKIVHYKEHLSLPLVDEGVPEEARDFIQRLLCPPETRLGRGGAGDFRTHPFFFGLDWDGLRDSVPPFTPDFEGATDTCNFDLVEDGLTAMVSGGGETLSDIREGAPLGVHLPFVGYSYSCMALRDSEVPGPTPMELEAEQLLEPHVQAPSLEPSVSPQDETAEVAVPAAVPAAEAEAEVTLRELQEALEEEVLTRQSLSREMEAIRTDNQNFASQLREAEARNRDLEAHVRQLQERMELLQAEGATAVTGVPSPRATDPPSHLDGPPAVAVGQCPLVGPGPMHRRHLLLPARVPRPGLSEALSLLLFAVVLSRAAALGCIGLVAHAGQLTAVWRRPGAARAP
# [4] = target: T2, Myotonin-protein kinase (Homo sapiens); conditions: at 10 µM
# [5] = target: T3, Serine/threonine-protein kinase 17A (Homo sapiens) (UniProt Q9UEE5); conditions: at 1 µM
# T3 sequence (whole entry): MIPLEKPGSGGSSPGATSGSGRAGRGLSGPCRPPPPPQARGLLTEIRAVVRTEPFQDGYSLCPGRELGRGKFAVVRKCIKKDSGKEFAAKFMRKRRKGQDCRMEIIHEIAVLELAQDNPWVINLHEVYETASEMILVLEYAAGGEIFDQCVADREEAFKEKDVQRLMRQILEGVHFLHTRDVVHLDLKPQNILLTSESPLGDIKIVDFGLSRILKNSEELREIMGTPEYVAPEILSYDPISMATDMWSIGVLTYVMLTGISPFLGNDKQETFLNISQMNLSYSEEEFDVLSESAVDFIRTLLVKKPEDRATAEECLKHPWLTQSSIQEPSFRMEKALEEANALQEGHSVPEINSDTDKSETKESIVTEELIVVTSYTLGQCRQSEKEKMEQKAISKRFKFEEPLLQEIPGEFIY
# [6] = target: T3, Serine/threonine-protein kinase 17A (Homo sapiens); conditions: at 10 µM
# [7] = target: Epidermal growth factor receptor (Homo sapiens) (UniProt P00533); conditions: at 1 µM
# [8] = target: Epidermal growth factor receptor (Homo sapiens) (UniProt P00533); conditions: at 10 µM
# [9] = target: T4, Ephrin type-A receptor 1 (Homo sapiens) (UniProt P21709); conditions: at 10 µM
# T4 sequence (whole entry): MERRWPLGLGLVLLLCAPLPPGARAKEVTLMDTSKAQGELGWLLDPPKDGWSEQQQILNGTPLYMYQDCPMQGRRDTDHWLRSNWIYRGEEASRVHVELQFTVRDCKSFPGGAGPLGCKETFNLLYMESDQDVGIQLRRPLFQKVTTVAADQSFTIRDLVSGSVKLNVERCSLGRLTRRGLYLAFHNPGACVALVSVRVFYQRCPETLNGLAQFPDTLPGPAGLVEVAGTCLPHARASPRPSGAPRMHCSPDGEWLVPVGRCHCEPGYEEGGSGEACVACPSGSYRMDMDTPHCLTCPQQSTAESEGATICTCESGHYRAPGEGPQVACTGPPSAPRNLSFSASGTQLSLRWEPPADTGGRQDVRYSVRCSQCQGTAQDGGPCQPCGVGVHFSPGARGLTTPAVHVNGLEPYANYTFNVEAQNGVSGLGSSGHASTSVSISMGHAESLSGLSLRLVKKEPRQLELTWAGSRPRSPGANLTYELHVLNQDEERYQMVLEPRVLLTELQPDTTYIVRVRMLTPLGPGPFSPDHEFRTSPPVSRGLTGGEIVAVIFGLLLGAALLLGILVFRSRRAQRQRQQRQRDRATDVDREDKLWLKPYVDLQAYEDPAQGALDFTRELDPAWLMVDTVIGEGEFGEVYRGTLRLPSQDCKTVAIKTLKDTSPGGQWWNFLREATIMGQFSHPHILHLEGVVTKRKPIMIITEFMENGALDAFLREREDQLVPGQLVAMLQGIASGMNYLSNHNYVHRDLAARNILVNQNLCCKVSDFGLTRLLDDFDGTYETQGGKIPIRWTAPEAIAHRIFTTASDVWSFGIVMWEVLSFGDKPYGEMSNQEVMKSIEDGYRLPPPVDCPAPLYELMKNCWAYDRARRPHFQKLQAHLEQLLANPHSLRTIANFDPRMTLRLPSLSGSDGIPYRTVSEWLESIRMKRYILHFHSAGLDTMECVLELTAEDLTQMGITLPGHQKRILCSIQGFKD
# [10] = target: T5, Ephrin type-A receptor 3 (Homo sapiens) (UniProt P29320); conditions: at 1 µM
# T5 sequence (whole entry): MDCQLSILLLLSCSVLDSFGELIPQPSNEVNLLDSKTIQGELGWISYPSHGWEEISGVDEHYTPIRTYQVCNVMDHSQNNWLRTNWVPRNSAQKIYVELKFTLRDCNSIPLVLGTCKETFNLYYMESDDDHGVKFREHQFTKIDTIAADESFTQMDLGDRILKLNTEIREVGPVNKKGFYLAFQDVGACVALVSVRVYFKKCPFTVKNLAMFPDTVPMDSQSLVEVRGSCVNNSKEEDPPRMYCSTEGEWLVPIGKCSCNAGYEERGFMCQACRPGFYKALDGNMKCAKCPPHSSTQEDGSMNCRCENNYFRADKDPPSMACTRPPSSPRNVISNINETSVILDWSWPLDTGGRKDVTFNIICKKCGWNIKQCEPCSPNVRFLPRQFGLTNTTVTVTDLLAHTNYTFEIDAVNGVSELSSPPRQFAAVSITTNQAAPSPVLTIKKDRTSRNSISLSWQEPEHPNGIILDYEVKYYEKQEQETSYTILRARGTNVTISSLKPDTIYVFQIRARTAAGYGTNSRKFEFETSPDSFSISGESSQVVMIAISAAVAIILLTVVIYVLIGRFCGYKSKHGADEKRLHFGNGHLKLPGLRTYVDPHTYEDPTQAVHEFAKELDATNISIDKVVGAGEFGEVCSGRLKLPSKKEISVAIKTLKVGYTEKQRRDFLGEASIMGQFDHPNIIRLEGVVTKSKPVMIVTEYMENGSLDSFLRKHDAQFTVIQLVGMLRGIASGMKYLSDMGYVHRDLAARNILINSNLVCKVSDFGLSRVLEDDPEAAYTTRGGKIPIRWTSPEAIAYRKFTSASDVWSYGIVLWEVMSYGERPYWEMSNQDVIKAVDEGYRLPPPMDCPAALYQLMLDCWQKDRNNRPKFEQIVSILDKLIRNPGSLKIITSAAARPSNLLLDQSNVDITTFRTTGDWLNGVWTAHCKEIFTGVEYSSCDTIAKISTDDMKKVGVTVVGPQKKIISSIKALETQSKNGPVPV
# [11] = target: T6, Dual specificity tyrosine-phosphorylation-regulated kinase 2 (Homo sapiens) (UniProt Q92630); conditions: at 1 µM
# T6 sequence (whole entry): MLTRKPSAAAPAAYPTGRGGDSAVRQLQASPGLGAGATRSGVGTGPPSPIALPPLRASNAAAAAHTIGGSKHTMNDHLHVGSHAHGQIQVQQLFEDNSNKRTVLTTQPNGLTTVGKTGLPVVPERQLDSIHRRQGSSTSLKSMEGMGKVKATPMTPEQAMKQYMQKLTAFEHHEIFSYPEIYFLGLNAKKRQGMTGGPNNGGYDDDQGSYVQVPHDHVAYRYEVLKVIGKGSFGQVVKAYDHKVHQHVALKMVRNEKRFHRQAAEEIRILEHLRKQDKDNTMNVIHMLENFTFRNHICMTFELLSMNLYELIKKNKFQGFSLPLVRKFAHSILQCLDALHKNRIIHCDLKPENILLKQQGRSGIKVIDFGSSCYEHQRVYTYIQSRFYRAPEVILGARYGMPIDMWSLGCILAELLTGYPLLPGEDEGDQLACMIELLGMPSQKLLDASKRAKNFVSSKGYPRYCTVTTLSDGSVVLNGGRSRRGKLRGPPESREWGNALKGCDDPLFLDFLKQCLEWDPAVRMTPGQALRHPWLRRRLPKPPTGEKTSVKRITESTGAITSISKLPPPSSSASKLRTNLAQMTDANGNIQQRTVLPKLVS
# [12] = target: T6, Dual specificity tyrosine-phosphorylation-regulated kinase 2 (Homo sapiens); conditions: at 10 µM
# [13] = target: Death-associated protein kinase 2 (Homo sapiens) (UniProt Q9UIK4); conditions: at 10 µM
# [14] = target: T4, Ephrin type-A receptor 1 (Homo sapiens); conditions: at 1 µM
# [15] = target: Ephrin type-A receptor 2 (Homo sapiens) (UniProt P29317); conditions: at 10 µM
# [16] = target: T1, Discoidin domain-containing receptor 2 (Homo sapiens); conditions: at 10 µM
# [17] = target: Ephrin type-A receptor 2 (Homo sapiens) (UniProt P29317); conditions: at 1 µM
# Chain of Ephrin type-A receptor 2 (Homo sapiens) (P29317 whole entry, the tested form may be a part): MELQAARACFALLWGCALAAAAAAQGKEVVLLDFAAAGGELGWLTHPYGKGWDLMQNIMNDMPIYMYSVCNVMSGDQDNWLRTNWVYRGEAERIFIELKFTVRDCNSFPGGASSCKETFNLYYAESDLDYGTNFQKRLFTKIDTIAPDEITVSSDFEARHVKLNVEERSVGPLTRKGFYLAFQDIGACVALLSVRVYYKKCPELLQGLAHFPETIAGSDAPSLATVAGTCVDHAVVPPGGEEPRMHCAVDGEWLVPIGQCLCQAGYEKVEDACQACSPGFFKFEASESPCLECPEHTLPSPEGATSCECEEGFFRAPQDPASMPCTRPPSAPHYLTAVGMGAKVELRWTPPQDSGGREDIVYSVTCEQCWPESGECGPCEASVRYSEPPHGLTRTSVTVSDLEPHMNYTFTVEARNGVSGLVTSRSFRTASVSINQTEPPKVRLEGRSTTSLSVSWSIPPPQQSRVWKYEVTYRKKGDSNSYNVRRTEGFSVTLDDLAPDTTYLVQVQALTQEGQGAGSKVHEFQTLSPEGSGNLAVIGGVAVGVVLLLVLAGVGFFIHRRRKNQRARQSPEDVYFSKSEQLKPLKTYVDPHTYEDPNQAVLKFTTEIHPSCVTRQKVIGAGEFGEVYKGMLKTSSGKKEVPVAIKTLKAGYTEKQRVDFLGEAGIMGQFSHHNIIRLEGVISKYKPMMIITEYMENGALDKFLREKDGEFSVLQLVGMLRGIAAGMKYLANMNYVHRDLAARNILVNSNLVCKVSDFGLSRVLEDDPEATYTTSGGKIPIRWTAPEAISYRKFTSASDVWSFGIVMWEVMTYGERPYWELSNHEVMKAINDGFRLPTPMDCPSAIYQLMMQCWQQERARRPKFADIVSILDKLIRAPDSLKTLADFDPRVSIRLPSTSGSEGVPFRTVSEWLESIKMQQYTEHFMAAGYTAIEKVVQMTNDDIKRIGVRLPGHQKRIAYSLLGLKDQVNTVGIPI
# Chain of Death-associated protein kinase 1 (Homo sapiens) (P53355 whole entry, looked up, the tested form may be a part): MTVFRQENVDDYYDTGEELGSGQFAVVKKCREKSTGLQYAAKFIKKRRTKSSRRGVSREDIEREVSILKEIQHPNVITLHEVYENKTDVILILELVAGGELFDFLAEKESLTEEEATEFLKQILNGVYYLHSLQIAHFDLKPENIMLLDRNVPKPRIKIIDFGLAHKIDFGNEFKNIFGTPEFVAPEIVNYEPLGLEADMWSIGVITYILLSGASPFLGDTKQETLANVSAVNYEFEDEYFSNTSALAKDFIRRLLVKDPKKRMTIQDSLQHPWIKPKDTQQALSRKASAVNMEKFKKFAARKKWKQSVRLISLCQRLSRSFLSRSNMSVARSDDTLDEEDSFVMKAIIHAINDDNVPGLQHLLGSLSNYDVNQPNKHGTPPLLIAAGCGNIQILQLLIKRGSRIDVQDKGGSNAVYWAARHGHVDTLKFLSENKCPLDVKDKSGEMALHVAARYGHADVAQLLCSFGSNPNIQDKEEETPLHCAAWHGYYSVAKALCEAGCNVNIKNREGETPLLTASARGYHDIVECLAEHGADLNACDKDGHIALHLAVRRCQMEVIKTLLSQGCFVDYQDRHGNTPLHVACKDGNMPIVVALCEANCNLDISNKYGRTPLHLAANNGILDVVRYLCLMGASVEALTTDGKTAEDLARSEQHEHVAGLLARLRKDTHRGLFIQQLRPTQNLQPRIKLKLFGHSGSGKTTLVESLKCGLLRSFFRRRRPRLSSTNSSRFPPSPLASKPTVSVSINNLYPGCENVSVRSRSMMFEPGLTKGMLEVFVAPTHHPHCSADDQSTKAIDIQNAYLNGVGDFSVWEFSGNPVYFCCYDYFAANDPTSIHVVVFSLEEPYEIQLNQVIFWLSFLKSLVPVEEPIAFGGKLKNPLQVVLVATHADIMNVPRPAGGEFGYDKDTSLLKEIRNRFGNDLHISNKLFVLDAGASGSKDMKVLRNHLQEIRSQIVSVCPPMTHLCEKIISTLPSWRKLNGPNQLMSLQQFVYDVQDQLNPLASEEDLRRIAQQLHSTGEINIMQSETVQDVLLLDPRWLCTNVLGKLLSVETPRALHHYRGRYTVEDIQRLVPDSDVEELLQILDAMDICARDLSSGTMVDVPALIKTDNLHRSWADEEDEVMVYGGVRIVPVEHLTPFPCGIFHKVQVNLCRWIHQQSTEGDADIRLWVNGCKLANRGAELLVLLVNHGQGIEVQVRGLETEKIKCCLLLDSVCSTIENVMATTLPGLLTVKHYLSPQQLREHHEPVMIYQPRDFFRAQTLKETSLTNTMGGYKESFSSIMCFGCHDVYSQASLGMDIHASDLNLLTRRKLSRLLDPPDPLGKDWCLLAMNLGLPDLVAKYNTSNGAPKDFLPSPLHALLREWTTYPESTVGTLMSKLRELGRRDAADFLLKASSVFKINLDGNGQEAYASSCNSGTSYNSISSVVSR
# Chain of Epidermal growth factor receptor (Homo sapiens) (P00533 whole entry): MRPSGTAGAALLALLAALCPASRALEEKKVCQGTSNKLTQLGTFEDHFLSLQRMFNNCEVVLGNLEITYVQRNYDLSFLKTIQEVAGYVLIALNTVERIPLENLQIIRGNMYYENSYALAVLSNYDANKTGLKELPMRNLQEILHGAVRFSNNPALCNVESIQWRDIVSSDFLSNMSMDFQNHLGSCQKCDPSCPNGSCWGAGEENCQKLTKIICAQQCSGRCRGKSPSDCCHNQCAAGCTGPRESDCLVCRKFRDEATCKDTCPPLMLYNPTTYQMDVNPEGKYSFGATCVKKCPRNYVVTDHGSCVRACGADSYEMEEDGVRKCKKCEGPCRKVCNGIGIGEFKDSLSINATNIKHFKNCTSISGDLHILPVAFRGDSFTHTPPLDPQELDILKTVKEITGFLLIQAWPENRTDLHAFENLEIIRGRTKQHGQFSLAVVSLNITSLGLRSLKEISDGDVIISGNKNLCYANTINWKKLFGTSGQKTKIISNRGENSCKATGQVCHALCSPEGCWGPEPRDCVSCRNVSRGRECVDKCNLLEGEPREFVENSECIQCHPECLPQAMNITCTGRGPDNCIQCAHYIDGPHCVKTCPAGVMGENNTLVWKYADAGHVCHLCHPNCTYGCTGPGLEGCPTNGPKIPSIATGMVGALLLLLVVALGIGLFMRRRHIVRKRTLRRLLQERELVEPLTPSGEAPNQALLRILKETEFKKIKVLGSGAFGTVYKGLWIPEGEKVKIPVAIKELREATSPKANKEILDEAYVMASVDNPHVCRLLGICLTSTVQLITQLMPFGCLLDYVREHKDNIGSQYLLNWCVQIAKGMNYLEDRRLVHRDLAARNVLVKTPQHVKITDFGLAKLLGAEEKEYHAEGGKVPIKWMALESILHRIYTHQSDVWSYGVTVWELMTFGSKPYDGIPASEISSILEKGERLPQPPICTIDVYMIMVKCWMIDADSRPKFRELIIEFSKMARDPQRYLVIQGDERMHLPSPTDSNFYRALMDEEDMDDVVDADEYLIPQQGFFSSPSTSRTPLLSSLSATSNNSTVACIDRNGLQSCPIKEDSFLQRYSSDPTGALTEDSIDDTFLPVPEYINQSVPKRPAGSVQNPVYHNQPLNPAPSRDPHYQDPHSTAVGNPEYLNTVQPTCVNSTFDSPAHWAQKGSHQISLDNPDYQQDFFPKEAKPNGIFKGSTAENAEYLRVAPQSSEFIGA
# Chain of Death-associated protein kinase 2 (Homo sapiens) (Q9UIK4 whole entry, looked up): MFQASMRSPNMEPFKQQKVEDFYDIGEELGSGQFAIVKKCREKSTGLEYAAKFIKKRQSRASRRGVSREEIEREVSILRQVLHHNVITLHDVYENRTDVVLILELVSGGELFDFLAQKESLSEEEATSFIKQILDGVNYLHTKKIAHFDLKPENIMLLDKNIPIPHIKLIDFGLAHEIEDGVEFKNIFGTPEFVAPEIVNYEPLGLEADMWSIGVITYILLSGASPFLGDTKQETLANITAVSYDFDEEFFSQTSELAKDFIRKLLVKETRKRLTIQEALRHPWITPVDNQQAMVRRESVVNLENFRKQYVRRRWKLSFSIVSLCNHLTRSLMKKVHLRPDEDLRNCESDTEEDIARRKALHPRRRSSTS
compound,measurement,setting,value
COc1ccc(COc2ccc(Cc3cnc(N)nc3N)cc2OC)cc1,residual activity,[1],82%
same,residual activity,[2],112%
same,residual activity,[3],115%
same,residual activity,[4],139%
same,residual activity,[5],112%
same,residual activity,[6],112%
same,residual activity,[7],112%
same,residual activity,[8],114%
same,residual activity,[9],77%
same,residual activity,[10],108%
CCN1/C(=C/C(C)=O)Sc2ccc(OC)cc21,residual activity,[1],79%
same,residual activity,[4],70%
same,residual activity,[11],5%
same,residual activity,[12],-5%
O=C1NC(=O)C(c2c[nH]c3ccccc23)=C1c1c[nH]c2ccccc12,residual activity,[13],58%
same,residual activity,[5],67%
same,residual activity,[6],25%
same,residual activity,[14],77%
same,residual activity,[9],22%
same,residual activity,[15],50%
Fc1ccc(-c2nc3n(c2-c2ccncc2)CCS3)cc1,residual activity,[1],93%
same,residual activity,[2],83%
same,residual activity,[16],35%
same,residual activity,[3],87%
same,residual activity,[4],96%
same,residual activity,[6],91%
same,residual activity,[12],91%
same,residual activity,[17],99%
same,residual activity,[15],87%
O=C1Cc2c([nH]c3ccc([N+](=O)[O-])cc23)-c2ccccc2N1,residual activity,[5],10%
same,residual activity,[6],7%
same,residual activity,[11],54%
same,residual activity,[12],71%
same,residual activity,[14],109%
same,residual activity,[9],103%

# — ChEMBL document CHEMBL2218924, “A broad activity screen in support of a chemogenomic map for kinase signalling research and drug discovery” (Biochem J, 2013)
